Tau fil binding: qHTS Assay for Tau Filament Binding; Microtubule-associated protein tau (Homo sapiens), P10636; recombinant tau filaments, thioflavin S fluorescence, 15 h; filaments grown with octadecylsulfate alongside compound; Potency, µM (top dose mostly 57.1 µM), for the others: at the top dose activity change, negative = inhibition; hit rate 2% among 71,000; AID 596, 2007;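 further: actives lower thioflavin S fluorescence by blocking filaments or displacing dye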
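Tau 2 uM in ThS buffer dispensed; compound added; 60 uM ODS added (finals 1 uM tau, 30 uM ODS); 15 h 37 C; fluor ex450/em510.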
Luciferase inh: qHTS Assay for Inhibitors of Firefly Luciferase; Luciferin 4-monooxygenase (Photinus pyralis), P08659; purified firefly luciferase, luminescence, 8 min; Potency, µM (highest dose often 57.1 µM), for inactives: at the highest dose activity change, negative = inhibition, most hits filed as inhibitors; hit rate 2.2% among 72,000; further: nearly all actives have a fitted effect of over 40% in size
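Titration-based qHTS; buffer 50 mM imidazole pH 7.2, 50 mM KCl, 7 mM MgCl2, 10 uM ATP, 0.01% Tween 20, 0.05% BSA; luciferase/luciferin detector mix added after compound; 8 min, ambient; luminescence.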
DNA Pol III inh: qHTS Assay for Inhibitors of DNA Polymerase III Holoenzyme System | reconstituted DNA polymerase III holoenzyme replication, biochemical | Potency, µM (series often up to 57.1 µM), for inactives: top-dose activity change, negative = inhibition | hit rate 0.25% among 71,000
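Reconstituted *E. coli* holoenzyme (0.35 nM Pol III, 1 nM beta, 154 nM SSB, 2 nM primase) was preincubated with compound for 15 min at RT. Synthesis on 1.4 nM ssM13Gori ran 35 min, then was stopped with PicoGreen/EDTA and read as dsDNA fluorescence.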
Bst PK mod: Pyruvate Kinase; Potency, µM; purified pyruvate kinase, luminescence ATP production; ribose 5-phosphate activator present at AC10; hit rate 1.2% among 51,000; AID 361, 2006; in the data active means potency below about 11 µM; inconclusive means mostly about 12 µM to 25 µM;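 the screen sought inhibitors and activators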;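 further: scaled between full activation by ribose 5 phosphate and full inhibition by luteolin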
ALOX15 inhib: qHTS Assay for Inhibitors of 15-hLO (15-human lipoxygenase). Polyunsaturated fatty acid lipoxygenase ALOX15 (Homo sapiens), P16050. purified 15hLO-1, xylenol orange hydroperoxide absorbance. Potency, µM (doses to about 57.1 µM), for inactives: at the highest dose activity change, negative = inhibition, most hits filed as inhibitors. hit rate 1.4% among 74,000. AID 887, 2007; further: nearly all actives have a fitted effect of over 55% in size
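Hydroperoxide formed from arachidonic acid (50 uM) by purified human 15hLO-1 (40 nM) oxidizes ferrous iron, and the ferric-xylenol orange complex is read at 573 versus 405 nm. Compounds were preincubated 15 min; reaction ran 6 min at room temperature.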
ERK AVP block: qHTS Assay for Inhibitors of the ERK Signaling Pathway using a Homogeneous Screening Assay; HEK293-V1b, vasopressin-stimulated pERK AlphaScreen; Potency, µM (highest dose often 57.5 µM), without a hit: top-dose activity, negative = inhibition, actives largely listed as inhibitors; hit rate 0.99% among 72,000; further: nearly all actives have a fitted effect of over 55% in size
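V1b-HEK293 cells; cpd 30 min 37C; 25 nM vasopressin 5 min; lyse 10 min; AlphaScreen beads 5 hr RT. Normalized to DMSO basal and 25 nM vasopressin; AC50 by Hill fit.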
Numbers without * were called inactive; u = inconclusive; x = not tested or not shown; [ ] = dose if it differs, or a comment. Shown are actives, neighbours in structure and some others; about 6% of the full set was active somewhere. Unless noted, the call rests on the fitted dose curve; in most records, active means well fitted curve in the direction sought with a large enough effect; inconclusive means small, poorly fitted or top-dose-only effect, or another doubt; inactive means no such curve, though single readings can be large; an effect the other way counts as inactive or inconclusive. Unless noted, on the % scale 0 is the no-effect control and ±100 the full control effect; potency means the concentration at half of the fitted maximal effect.

SMILES | Tau fil binding | Luciferase inh | DNA Pol III inh | Bst PK mod | ALOX15 inhib | ERK AVP block
O=C(NCc1ccccc1)c1ccc(Cc2nc3ccccc3[nH]2)cc1 | x | x | x | x | -7.7% | x
O=C(O)c1cc2c(cc1S(=O)(=O)O)[C@H]1[C@@H]([C@H]3[C@H]2[C@@]2(Cl)C(Cl)=C(Cl)[C@]3(Cl)C2(Cl)Cl)[C@]2(Cl)C(Cl)=C(Cl)[C@@]1(Cl)C2(Cl)Cl | 35.5%[11.4 µM] | 1.0%[11.4 µM] | -1.5%[11.4 µM] | x | 5.01µM* | 15.7%[11.5 µM]
CCOC(=O)C1=C(C)N=c2s/c(=C/c3ccco3)c(=O)n2C1c1cccc(OC)c1 (configuration not stated) | 3.16µM* | -2.0% | 2.4% | x | 15.8µM* | u
N#Cc1ccsc1NC(=O)CSc1ncn[nH]1 | 0.6% | 3.3% | -10.0% | >57 | 6.3% | 12.4%
O=C(CSc1nnnn1-c1cccc2c1CCCC2)N1CCOCC1 | -3.6% | -0.9% | -5.2% | 10.6* | 3.1% | 2.7%
c1ccc(C2Nc3ccccc3-c3nc4ccccc4n32)nc1 (configuration not stated) | x | 3.98µM* | x | u | x | x
CCCCC(CC)Cn1c2nc3ccccc3nc2c2c(=N)oc(C)nc21 (configuration not stated) | 2.51µM* | 6.9% | -4.5% | >57 | -9.7% | 24.1%
COc1ccc2[nH]cc(CCNc3ccnc(-c4ccccc4Cl)n3)c2c1 | -10.1% | 0.1%[2.29 µM] | 2.8% | x | -6.6% | 39.8µM*
O=C(O)C[C@@H]1CCCc2ccccc2[C@H]1O | 2.0% | 4.0% | -0.9% | x | 3.5% | -2.4%
c1cc2c(cc1Nc1nc(-c3ccc4c(c3)OCO4)cs1)OCCO2 | 25.1µM* | 12.6µM* | -3.7% | u | -29.5% | -4.2%
Cc1c(CC(C)(C)C(=O)O)n(Cc2ccc(Cl)cc2)c2ccc(F)cc12 | u | -2.7% | 0.5% | x | -15.9%[25.6 µM] | -25.9%
COc1ccc(C2=Nn3c(nnc3-c3ccc(OC)cc3)SC2)cc1 | 54.3% | -1.6% | -0.8% | >57 | -20.4% | 10µM*
COCCn1c(COC)nc2ccccc21 | -4.1% | 3.5% | -4.8% | >57 | -1.4% | 1.0%
O=C(O[C@@H]1Cc2c(O)cc(O)cc2OC1c1ccc(O)c(O)c1)c1cc(O)c(O)c(O)c1 (some centres not stated) | x | x | x | x | 6.31µM* | -26.9%
N#CCCn1c(=O)c(-c2ccccc2)nc2cnc(Oc3ccccc3)nc21 | -28.5% | 1.7%[11.4 µM] | -2.0% | x | 3.4% | -21.6%
CC1(C)[C@@H]2CC[C@@](C)(C2)[C@H]1OC(=O)c1ccccc1C(=O)O | 1.9%[11.4 µM] | 2.9%[11.4 µM] | -10.6%[11.4 µM] | x | 9.8%[11.4 µM] | -3.2%[11.5 µM]
COc1cc(C2C(C#N)=C(N)Oc3cc(N(C)C)ccc32)cc2c1OCO2 (configuration not stated) | 206.0% | 3.2% | 1.6% | >57 | 25.1µM* | u
O=C(CSc1nnc(-c2cccs2)o1)c1cccs1 | 7.9% | -14.6% | 0.5% | >57 | -7.3% | -5.4%
Cn1c(=O)cc(N2CCc3ccccc32)[nH]c1=O | -8.8% | -16.2% | -4.4% | x | u | x
CC(C)Oc1ccc(C(=O)Nc2ccc(N3CCCC3)cc2)cc1 | 2µM* | -13.3% | 0.9%[11.4 µM] | x | 1.26µM* | -12.2%
O=C(O)c1ccccc1NS(=O)(=O)c1ccccc1C(F)(F)F | -3.8% | 0.5% | -6.5% | >57 | -1.5% | -9.2%
COCCn1c(=O)c(CCc2ccccc2)nc2cnc(N(C)C)nc21 | 300.7% | 0.4%[11.4 µM] | -4.8% | x | -3.4% | 5.2%
CCC1=C2CC[C@H]3C(=O)N(c4ccccc4)C(=O)[C@H]3[C@H]2[C@@]2(C)C(=O)N(Cc3ccccc3)C(=O)N2C1=O | x | x | x | x | x | 34.6%
CC1(C)O[C@H]2O[C@@H]([C@H](O)CON3C(=O)c4ccccc4C3=O)[C@H](O)[C@H]2O1 | x | -0.3%[11.4 µM] | x | x | 1.8%[11.4 µM] | -5.7%[11.5 µM]
CCCn1c(-c2ccc(OC)cc2)nc2nc3ccccc3nc21 | -25.2% | -5.0% | -6.3% | >57 | 1.3% | 5.3%
N#Cc1cc2c(nc1SCc1cccnc1)CCCC2 | 10.9% | -0.5% | -9.3% | >57 | 15.8µM* | 0.2%

Source: PubChem (National Center for Advancing Translational Sciences (NCATS))
